Assay results reported in PubChem BioAssay (NCI).
This is part of a sample that, as a whole, favours compounds with a hit. Of some 83,000 tested, about 20% had one in any assay.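 Note: values are percent growth. 100 is the growth of untreated cells, values between 100 and 0 indicate rising inhibition; between -100 and 0 indicates cell death.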 Active and inactive are the calls of the source. Rule for the calls: active = growth percent below 10; inactive = the rest.

Experiments:
Assay in all cases: NCI-60 one-dose screen, 48 h (100 = growth as untreated, 0 = no growth, -100 = all killed)
DU-145 prostate = conditions: 10 µM unless noted
K-562 leukemia = conditions: 10 µM unless noted
MALME-3M melanoma = conditions: 10 µM unless noted
MDA-MB-231 breast = conditions: 10 µM unless noted
RXF 393 renal = conditions: 10 µM unless noted
SF-268 CNS = conditions: 10 µM unless noted
SF-295 CNS = conditions: 10 µM unless noted
SF-539 CNS = conditions: 10 µM unless noted
UACC-257 melanoma = conditions: 10 µM
M14 melanoma = conditions: 10 µM unless noted
HCT-15 colon = conditions: 10 µM unless noted
HT29 colon = conditions: 10 µM unless noted
SNB-75 CNS = conditions: 10 µM unless noted
SNB-19 CNS = conditions: 10 µM unless noted
U251 CNS = conditions: 10 µM unless noted
PC-3 prostate = conditions: 10 µM unless noted
SK-MEL-5 melanoma = conditions: 10 µM unless noted
UACC-62 melanoma = conditions: 10 µM unless noted
LOX IMVI melanoma = conditions: 10 µM unless noted
SK-MEL-28 melanoma = conditions: 10 µM unless noted

Measured: growth

CCC1=C[C@@H]2CN(C1)Cc1c([nH]c3ccccc13)[C@@](C(=O)OC)(c1cc3c(cc1OC)N(C=O)[C@H]1[C@@](O)(C(=O)OC)[C@H](OC(C)=O)[C@]4(CC)[C@@H]5C[C@@H]5CN5CC[C@]31[C@@H]54)C2
active: DU-145 prostate -9.76% | K-562 leukemia 9.35% | MDA-MB-231 breast -24% | SF-295 CNS -32.8% | SF-539 CNS -18.1% | M14 melanoma 3.92% | HT29 colon -5.12% | SNB-75 CNS 8.7% | PC-3 prostate 7.43% | SK-MEL-5 melanoma -26.9% | LOX IMVI melanoma 7.6%
inactive: MALME-3M melanoma 40.4% | RXF 393 renal 40.7% | SF-268 CNS 16.1% | UACC-257 melanoma 52.5% | HCT-15 colon 10.3% | SNB-19 CNS 28.3% | U251 CNS 11.8% | UACC-62 melanoma 18.5% | SK-MEL-28 melanoma 60.9%

COc1ccc(NC(=O)CSc2nc3ccc(Cl)cc3c(=O)n2-c2ccccc2C(F)(F)F)c(OC)c1OC
inactive: DU-145 prostate 79.1% | K-562 leukemia 92.8% | MALME-3M melanoma 60.8% | MDA-MB-231 breast 54% | RXF 393 renal 60.3% | SF-268 CNS 66.7% | SF-295 CNS 60.9% | SF-539 CNS 66.9% | UACC-257 melanoma 86% | M14 melanoma 91.4% | HCT-15 colon 97.8% | HT29 colon 97.3% | SNB-19 CNS 68.1% | U251 CNS 58% | PC-3 prostate 75.1% | SK-MEL-5 melanoma 89.7% | UACC-62 melanoma 68.7% | LOX IMVI melanoma 88% | SK-MEL-28 melanoma 92.1%
active: SNB-75 CNS -17.3%

CCC(C)NCC(=O)O (stereo not given)
inactive: DU-145 prostate 115% | K-562 leukemia 96.3% | MALME-3M melanoma 105% | MDA-MB-231 breast 111% | RXF 393 renal 103% | SF-268 CNS 107% | SF-295 CNS 92.4% | SF-539 CNS 92.7% | UACC-257 melanoma 112% | M14 melanoma 99.3% | HCT-15 colon 88.5% | HT29 colon 78.8% | SNB-75 CNS 90.9% | SNB-19 CNS 107% | U251 CNS 98.7% | PC-3 prostate 102% | SK-MEL-5 melanoma 97.5% | UACC-62 melanoma 108% | LOX IMVI melanoma 109% | SK-MEL-28 melanoma 104%

COc1ccc(Cn2cc(COc3cc(/C=C/C(=O)c4cc(OC)c(OC)c(OC)c4)ccc3OC)nn2)cc1
inactive: DU-145 prostate 88.5% | K-562 leukemia 12% | MALME-3M melanoma 101% | MDA-MB-231 breast 84.9% | RXF 393 renal 90.3% | SF-268 CNS 94.6% | SF-295 CNS 32.2% | SF-539 CNS 49.2% | UACC-257 melanoma 96.1% | M14 melanoma 90.9% | HCT-15 colon 38.5% | HT29 colon 13% | SNB-75 CNS 59.8% | SNB-19 CNS 82.6% | U251 CNS 44.6% | PC-3 prostate 44.5% | SK-MEL-5 melanoma 80.2% | UACC-62 melanoma 70.1% | LOX IMVI melanoma 36.4% | SK-MEL-28 melanoma 84.6%

COc1ccc(/C=C2\CCCC3=C2NC(C)=NC3c2ccc(OC)c(OC)c2)cc1OC (stereo not given)
inactive: SF-268 CNS 20% | SF-539 CNS 17.1% | UACC-257 melanoma 20.2% | SNB-75 CNS 35.2% | SNB-19 CNS 60.4% | U251 CNS 18.3% | PC-3 prostate 32% | UACC-62 melanoma 10.9% | SK-MEL-28 melanoma 23%
active: DU-145 prostate 7.29% | K-562 leukemia 5.92% | MALME-3M melanoma -0.933% | MDA-MB-231 breast 7.16% | RXF 393 renal -16.6% | SF-295 CNS 3.05% | M14 melanoma -42.1% | HCT-15 colon -61.7% | HT29 colon -2.36% | SK-MEL-5 melanoma 6.23% | LOX IMVI melanoma -72.7%

COC1=CC(c2ccc[nH]2)=N/C1=C\c1[nH]c(C)c(C(=O)CCCCC(=O)NCc2ccccc2)c1C
active: MDA-MB-231 breast -30.5% | RXF 393 renal -72.3% | HCT-15 colon -19.5% | HT29 colon -49% | PC-3 prostate -13.9% | LOX IMVI melanoma -56.3%
inactive: DU-145 prostate 17% | K-562 leukemia 74.5% | MALME-3M melanoma 76.7% | SF-268 CNS 54.9% | SF-295 CNS 51.2% | SF-539 CNS 56.6% | UACC-257 melanoma 86.9% | M14 melanoma 36.2% | SNB-75 CNS 21.7% | SNB-19 CNS 77.1% | U251 CNS 10.6% | SK-MEL-5 melanoma 43.9% | UACC-62 melanoma 89.4% | SK-MEL-28 melanoma 140%

Cc1cccc(NC(=O)c2sc3nc4c(cc3c2N)CCCC4)c1
inactive: DU-145 prostate 45.6% | K-562 leukemia 17.8% | MALME-3M melanoma 24.9% | MDA-MB-231 breast 60.9% | RXF 393 renal 63.8% | SF-268 CNS 51.5% | SF-295 CNS 54.5% | SF-539 CNS 48.5% | UACC-257 melanoma 46.3% | M14 melanoma 30.3% | HCT-15 colon 23.9% | HT29 colon 15.4% | SNB-75 CNS 34.5% | SNB-19 CNS 50.5% | U251 CNS 34.4% | PC-3 prostate 26.6% | SK-MEL-5 melanoma 33.9% | UACC-62 melanoma 26.5% | LOX IMVI melanoma 40.3% | SK-MEL-28 melanoma 53%
